Experimental findings from PubChem BioAssay (Tox21) are described below.

Assay [1] is described as follows: qHTS assay to identify aromatase inhibitors - cell viability counter screen (AID 743084).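 Further: cells stimulated with testosterone during compound exposure; nearly all actives have a fitted effect of over 55% in size.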 For orientation: In qHTS, concentration-response curves come from the screen itself.
Assay [2] has as its target Aryl hydrocarbon receptor (Homo sapiens) (UniProt P35869). The experiment in a line: qHTS assay to identify small molecule that activate the aryl hydrocarbon receptor (AhR) signaling pathway (AID 743085).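 Further: HG2L7.5c1 human HepG2 liver cells with stably integrated DRE-driven firefly reporter; series mostly up to about 70 µM; nearly all actives have a fitted effect of over 15% in size.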 The method in brief:
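Luminescence read-out: ONE-Glo reagent, 30 min at room temperature, in HG2L7.5c1 HepG2 reporter cells treated 24 h at 37C. Viability was measured beforehand by CellTiter-Fluor fluorescence after 30 min at 37C.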

The target of assay [3] is Peroxisome proliferator-activated receptor gamma (Homo sapiens) (UniProt P37231). Put plainly: qHTS assay to identify small molecule agonists of the peroxisome proliferator-activated receptor gamma (PPARg) signaling pathway (AID 743094; active means well fitted activation curve with a large enough effect in the signal ratio in the repeat runs, not every such curve was filed as active; the % refers to the signal ratio). An outline of the steps:
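Reporter activation was scored by fluorescence of cleaved LiveBLAzer B/G substrate (1 h, room temperature) in PPARg-bla HEK293H cells previously treated 17 h at 37C with DMSO-dissolved compounds.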

The nature of assay [4]: qHTS assay to identify small molecule phospholipidosis (PLD) inducers (AID 1259344; active means well fitted curve in the direction sought with a large enough effect; an effect the other way counts as inactive or inconclusive). The method in brief:
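Accumulated phospholipid, stained red by LipidTOX during 24 h compound treatment of HepG2 cells at 37 C, is quantified from images as pit number and intensity, normalised per cell using Hoechst-stained nuclei.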

The target in assay [5] is Nuclear receptor subfamily 1 group I member 2 (Rattus norvegicus) (UniProt Q9R1A7). The experiment in a line: Rat pregnane X receptor (rPXR) activation by small molecules, qHTS assay (AID 1346983). Further: nearly all actives have a fitted effect of over 20% in size. Further: potency means the concentration at half of the fitted maximal effect. To be noted: rPXR luciferase reporter cells, One-Glo luminescence, 24 h; max activation: stronger effect = higher value. The method in brief: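 Luminescent readout (One-Glo luciferase, 30 min room temperature) followed 24 hr compound treatment at 37 C of rPXR cells plated 2,000 per well and preincubated 5hr; qHTS format with compounds delivered in DMSO.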
Nuclear receptor subfamily 1 group I member 2 (Rattus norvegicus), sequence (Q9R1A7 whole entry, looked up): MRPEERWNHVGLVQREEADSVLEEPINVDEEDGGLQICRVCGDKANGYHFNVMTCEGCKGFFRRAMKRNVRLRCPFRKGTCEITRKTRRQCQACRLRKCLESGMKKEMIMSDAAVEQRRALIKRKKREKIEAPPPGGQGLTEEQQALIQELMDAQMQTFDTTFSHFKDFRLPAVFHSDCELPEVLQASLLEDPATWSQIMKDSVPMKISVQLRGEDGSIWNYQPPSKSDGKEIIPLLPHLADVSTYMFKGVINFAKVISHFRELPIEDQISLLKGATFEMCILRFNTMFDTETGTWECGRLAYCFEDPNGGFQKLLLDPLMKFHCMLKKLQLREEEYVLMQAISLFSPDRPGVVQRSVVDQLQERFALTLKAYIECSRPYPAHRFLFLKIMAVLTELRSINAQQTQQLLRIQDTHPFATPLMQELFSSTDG

For assay [6], the target named is Nuclear receptor subfamily 1 group I member 2 (Homo sapiens) (UniProt O75469). The experiment in a line: CYP3A4 induction through human pregnane X receptor (PXR) by small molecules, qHTS assay (AID 1346984). Further: nearly all actives have a fitted effect of over 40% in size. Further: potency means the concentration at half of the fitted maximal effect. The method in brief:
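Induction measured in HepG2-based DPX-2 cells co-expressing human PXR and a CYP3A4 promoter-driven luciferase. After a 24-hour compound exposure, cells received CYP3A4 luciferin substrate at 3uM final for 3 hours, and light output was then recorded.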

Assay [7] has the same target. Put plainly: Human pregnane X receptor (PXR) activation by small molecules, qHTS assay (AID 1346985). Further: nearly all actives have a fitted effect of over 40% in size. Further: potency means the concentration at half of the fitted maximal effect. The method in brief: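 DPX-2 cells (HepG2 co-transfected with a PXR response element and a CYP3A4-promoter luciferase construct) were seeded at 2,000 per well, rested 5 hr at 37C, then exposed to DMSO-dissolved compounds for 24 hr. Activation was read as luciferase luminescence.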

The nature of assay [8]: qHTS assay to identify small molecule that activate the aryl hydrocarbon receptor (AhR) signaling pathway - cell viability counter screen (AID 743086). Further: series mostly up to about 70 µM; nearly all actives have a fitted effect of over 45% in size. The method in brief: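 Cytotoxicity counter screen: CellTiter-Fluor signal (30 min, 37 C) in 4000 HepG2 cells/well carrying the DRE-luciferase reporter, following 24 h compound exposure at 37 C.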

Results filed as inconclusive are left out. Unmarked numbers belong to inactive results. Activity calls are given as the source filed them. Unless noted, the call rests on the fitted dose curve; in most records, active means well fitted curve in the direction sought with a large enough effect in the repeat runs; inconclusive means weak or mixed curves; inactive means no such curve, though single readings can be large; an effect the other way counts as inactive or inconclusive. Positions of bridges follow the written chain, without caps; N, C: chain ends. Non-standard residues stand in square brackets, D forms with d. Residues, ends and D or L forms follow the SMILES beside them. ξ: configuration not given here. *: point of attachment. d(aThr) = C[C@@H](O)[C@@H](N)C(=O)O; ξThr(3R) = C[C@@H](O)C(N)C(=O)O; X3 = CC[C@@H](C)CCCCC(=O)*; dDab = NCC[C@@H](N)C(=O)O
On the % scale 0 is the no-effect control and ±100 the full control effect.

Aryl hydrocarbon receptor (Homo sapiens), sequence (P35869 whole entry, looked up): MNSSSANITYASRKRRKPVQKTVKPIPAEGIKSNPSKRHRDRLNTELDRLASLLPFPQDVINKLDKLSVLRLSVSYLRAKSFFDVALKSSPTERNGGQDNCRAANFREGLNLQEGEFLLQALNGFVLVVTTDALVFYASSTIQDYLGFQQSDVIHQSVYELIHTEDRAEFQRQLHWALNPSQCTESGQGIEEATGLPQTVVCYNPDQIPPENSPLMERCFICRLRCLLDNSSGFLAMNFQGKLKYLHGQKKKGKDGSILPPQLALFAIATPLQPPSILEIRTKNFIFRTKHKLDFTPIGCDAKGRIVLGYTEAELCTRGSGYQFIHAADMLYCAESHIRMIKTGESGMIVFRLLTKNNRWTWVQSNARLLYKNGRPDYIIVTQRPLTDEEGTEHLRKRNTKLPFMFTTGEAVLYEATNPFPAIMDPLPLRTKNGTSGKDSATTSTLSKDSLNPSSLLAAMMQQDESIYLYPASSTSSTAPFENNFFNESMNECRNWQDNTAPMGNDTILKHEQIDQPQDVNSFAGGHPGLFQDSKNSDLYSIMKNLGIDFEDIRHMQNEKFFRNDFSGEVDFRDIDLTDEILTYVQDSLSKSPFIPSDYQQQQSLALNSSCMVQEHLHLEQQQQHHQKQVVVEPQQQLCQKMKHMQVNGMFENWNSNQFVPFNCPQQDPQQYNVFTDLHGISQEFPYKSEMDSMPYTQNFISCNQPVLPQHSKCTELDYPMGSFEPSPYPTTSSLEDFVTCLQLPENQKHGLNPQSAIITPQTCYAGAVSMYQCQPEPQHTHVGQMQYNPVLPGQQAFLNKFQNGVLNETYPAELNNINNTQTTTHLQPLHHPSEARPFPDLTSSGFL
Peroxisome proliferator-activated receptor gamma (Homo sapiens), sequence (P37231 whole entry, looked up): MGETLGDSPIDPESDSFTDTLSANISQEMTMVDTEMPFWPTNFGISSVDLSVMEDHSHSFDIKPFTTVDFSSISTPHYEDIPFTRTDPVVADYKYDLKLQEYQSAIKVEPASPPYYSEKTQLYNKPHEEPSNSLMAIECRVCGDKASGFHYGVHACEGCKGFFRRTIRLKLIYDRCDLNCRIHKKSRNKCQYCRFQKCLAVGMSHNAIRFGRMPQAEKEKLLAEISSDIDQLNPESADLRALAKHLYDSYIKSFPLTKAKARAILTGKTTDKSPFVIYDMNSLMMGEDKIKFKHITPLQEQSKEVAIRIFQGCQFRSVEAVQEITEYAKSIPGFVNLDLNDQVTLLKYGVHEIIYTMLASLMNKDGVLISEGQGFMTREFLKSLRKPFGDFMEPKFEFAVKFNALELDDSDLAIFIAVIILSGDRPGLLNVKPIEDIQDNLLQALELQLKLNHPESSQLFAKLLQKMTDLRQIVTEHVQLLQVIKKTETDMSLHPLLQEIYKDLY

As to `CCN(CC)CCC(=O)N1c2ccccc2Sc2ccc(Cl)cc21`, the Potency entry in assay [1], in assay [2], in assay [3] and in assay [4] was “inactive” each time. In addition, the max activation in assay [5] was 3.32%. Further, the Potency in assay [6] and in assay [7] was 14.1 µM (active) throughout.
Regarding `C[C@H](N)C(=O)N[C@@H](C)P(=O)(O)O`, the Potency entry in assay [1], in assay [2], in assay [8], in assay [3], in assay [4] and in assay [6] was “inactive” each time. In addition, the Potency entry in assay [7] is “inactive”. Moreover, the max activation in assay [5] was -2.51%.
For the molecule `CC1(C)S[C@@H]2[C@H](NC(=O)[C@H](NC(=O)N3CCN(S(C)(=O)=O)C3=O)c3ccccc3)C(=O)N2[C@H]1C(=O)O`, the Potency result in assay [1], in assay [2], in assay [8], in assay [3], in assay [4] and in assay [6] was “inactive” throughout. In addition, in assay [7], the Potency result was “inactive”. For the same molecule, the max activation in assay [5] is -9.82%.
In the case of `CC1CS(=O)(=O)CCN1/N=C/c1ccc([N+](=O)[O-])o1` (configuration not stated), the Potency result in assay [1], in assay [2], in assay [3], in assay [4], in assay [6] and in assay [7] was “inactive” throughout. The max activation in assay [5] was -7.04%.
For `CC(=O)Oc1cccc(C(=O)O)c1OC(C)=O`, the Potency entry in assay [1], in assay [2], in assay [8], in assay [3], in assay [4] and in assay [6] was “inactive” each time. In assay [7], the Potency entry is “inactive”. Moreover, the max activation in assay [5] was -1.97%.
As for `CC[C@@H](C)CCCCC(=O)N[C@H](CCN)C(=O)N[C@@H](C(=O)N[C@H](CCN)C(=O)N[C@@H]1CCNC(=O)C([C@@H](C)O)NC(=O)[C@@H](CCN)NC(=O)[C@@H](CCN)NC(=O)[C@@H](CC(C)C)NC(=O)[C@@H](Cc2ccccc2)NC(=O)[C@@H](CCN)NC1=O)[C@@H](C)O` (stereo partly drawn) (X3-[dDab][d(aThr)][dDab][dDab][dDab][dF][dL][dDab][dDab][ξThr(3R)]; lactam 4-C), the Potency result in assay [1], in assay [2], in assay [8], in assay [3], in assay [4] and in assay [6] was “inactive” in each case. The Potency entry in assay [7] is “inactive”. In assay [5], the max activation is -6%.
Take `Cn1c(=O)c2c(ncn2CCOC(=O)C(C)(C)Oc2ccc(Cl)cc2)n(C)c1=O`: the Potency entry in assay [1], in assay [2], in assay [8], in assay [3], in assay [4] and in assay [6] was “inactive” throughout. Moreover, the Potency entry in assay [7] is “inactive”. For the same molecule, the max activation in assay [5] was -1.7%.
For the molecule `O=c1oc2cc(O)ccc2s1`, the Potency entry in assay [1], in assay [2], in assay [8], in assay [3], in assay [4] and in assay [6] was “inactive” each time. Further, the Potency result in assay [7] was “inactive”. For the same molecule, the max activation in assay [5] is -17.1%.
With `CCCCCCCCCCCCCCCCCC(=O)OC[C@@H](O)[C@H]1OC[C@H](O)[C@H]1O`, the Potency result in assay [1], in assay [2], in assay [8], in assay [3], in assay [4] and in assay [6] was “inactive” each time. Moreover, the Potency result in assay [7] is “inactive”. Also, the max activation in assay [5] is -0.713%.
As for `CCN(CC)CCOC(=O)c1cccnc1`, the Potency entry in assay [1], in assay [2], in assay [8], in assay [3], in assay [4] and in assay [6] was “inactive” each time. The Potency entry in assay [7] was “inactive”. In addition, the max activation in assay [5] was -7.53%.
For `C[C@@H](O)[C@H]1C(=O)N2C(C(=O)[O-])=C(SC3Cn4cnc[n+]4C3)[C@H](C)[C@H]12` (some centres not stated), the Potency result in assay [1], in assay [2], in assay [8], in assay [3], in assay [4] and in assay [6] was “inactive” in each case. Besides, the Potency result in assay [7] was “inactive”. The max activation in assay [5] was 0.401%.
Take `C[N@+]12CCCC[C@@H]1CCC(=C(c1cccs1)c1cccs1)C2`: the Potency entry in assay [1], in assay [2], in assay [8], in assay [3], in assay [4] and in assay [6] was “inactive” each time. In addition, the Potency entry in assay [7] is “inactive”. In assay [5], the max activation is -3.7%.
`OCCO[C@@H]1[C@@H](O)[C@H](O)[C@@H](CO)O[C@@H]1O`: the Potency result in assay [1], in assay [2], in assay [3], in assay [4], in assay [6] and in assay [7] was “inactive” each time. In assay [5], the max activation was -3.49%.
On to `CCC(Oc1ccccc1)C(=O)N[C@@H]1C(=O)N2[C@@H]1SC(C)(C)[C@@H]2C(=O)O` (some centres not stated), for which the Potency result in assay [1], in assay [2], in assay [8], in assay [3], in assay [4] and in assay [6] was “inactive” throughout. Also, in assay [7], the Potency entry is “inactive”. In assay [5], the max activation was -1.86%.
For the molecule `CC(C)(CO)[C@@H](O)C(=O)NCCCC(=O)O`, the Potency result in assay [1], in assay [2], in assay [8], in assay [3], in assay [4] and in assay [6] was “inactive” in each case. Moreover, the Potency result in assay [7] was “inactive”. Besides, the max activation in assay [5] is -8.61%.
For the molecule `O=C1NC(=O)[C@H]2[C@@H]1[C@@H]1C=C[C@H]2C1`, the Potency entry in assay [1], in assay [2], in assay [8], in assay [3], in assay [4] and in assay [6] was “inactive” each time. For the same molecule, the Potency entry in assay [7] is “inactive”. Also, the max activation in assay [5] is -2.18%.
In the case of `COc1c(O[C@@H]2O[C@H](CO)[C@@H](O)[C@H](O)[C@H]2O)cc2c(c1OC)-c1ccc(SC)c(=O)cc1[C@@H](NC(C)=O)CC2`, the Potency entry in assay [1], in assay [2], in assay [3], in assay [4], in assay [6] and in assay [7] was “inactive” each time. In addition, the max activation in assay [5] is -2.99%.
As for `CCCCCCCCCCCCCCCCCC[N+](C)(C)CCC[Si](OC)(OC)OC`, the Potency entry in assay [1], in assay [2], in assay [8], in assay [3], in assay [4] and in assay [6] was “inactive” in each case. For the same molecule, the Potency entry in assay [7] is “inactive”. In assay [5], the max activation was 6.33%.
For the molecule `CC(=O)OCC(=O)[C@@]12OC3(CCCC3)O[C@@H]1C[C@H]1[C@@H]3CCC4=CC(=O)C=C[C@]4(C)[C@@]3(F)[C@@H](O)C[C@@]12C`, the Potency result in assay [1], in assay [2], in assay [3], in assay [4] and in assay [6] was “inactive” in each case. For the same molecule, the Potency in assay [5] is 25.1 µM (active); in assay [7], 14.1 µM (active).
